SMILES strings stand for the structures. Where “and” joins values, the source holds several entries; their conditions need not be identical. Equal values may be shown once. Records with an inconclusive call do not appear. Calls of active or inactive are those of the source. Unless noted, calls follow the shape of the dose curve; as a rule, active = well fitted curve in the direction sought with a large enough effect in the repeat runs; inconclusive = weak or mixed curves; inactive = no such curve, though single readings can be large; an effect the other way counts as inactive or inconclusive.

Experiment [1] can be described thus: qHTS assay for small molecules that induce genotoxicity in human embryonic kidney cells expressing luciferase-tagged ATAD5 (AID 651632). Also: nearly all actives have a fitted effect of over 15% in size. The gist of the method:
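Reporter cells (HEK293T) express luciferase-tagged ATAD5, a protein that accumulates after DNA damage. Treat 16 hr at 37C/5% CO2, add Amplite, wait 30 min at RT, and read luminescence.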
Background: qHTS replaces the single test concentration by a dilution series.

A short description of experiment [2]: qHTS assay for small molecule agonists of the p53 signaling pathway - cell viability (AID 651633; calls by dose curve; also: nearly all actives have a fitted effect of over 30% in size; also: potency is read from the fitted curve at half-maximal effect). In short, it runs like this:
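p53RE-bla cells, seeded at 4,000 per well and rested 5 h at 37 C/5% CO2, received compounds in DMSO for 16 h at 37 C. CellTiter-Glo was then added, and luminescence was read after 30 min at room temperature to gauge cytotoxicity.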

A short description of experiment [3]: qHTS assay for small molecules that induce genotoxicity in human embryonic kidney cells expressing luciferase-tagged ATAD5 - cell viability (AID 651634; calls by dose curve; also: nearly all actives have a fitted effect of over 25% in size; also: potency is read from the fitted curve at half-maximal effect). In short, it runs like this:
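Seeding of 2,000 HEK293T ATAD5-luciferase cells per well preceded pin-tool compound transfer. Plates sat 15.5 hr at 37C under 5% CO2, then fluorescence was read after 30 min with CellTiter-Fluor.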

Experiment [4] in a line: qHTS assay for small molecule disruptors of the mitochondrial membrane potential (AID 720635). Also: potency is read from the fitted curve at half-maximal effect. In short, it runs like this: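 HepG2 cells (2,000/well) attached overnight at 37C, then took compound for 1 hr at 37C, 5% CO2. Mito-MPS dye was added for 30 min; fluorescence was read at 490/535 nm (monomers) and 540/590 nm (aggregates).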
Experiment [5] can be described thus: qHTS assay to test for compound auto fluorescence at 590 nm (red) in HepG2 cells (AID 720674). The gist of the method: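 Intrinsic compound fluorescence in the red window (Ex/Em 540/590 nm) is measured in attached HepG2 cells exposed for 1 hr, DMSO vehicle as baseline, benchmarked to Rose Bengal sodium.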
Experiment [6] is described as follows: qHTS assay to test for compound auto fluorescence at 535 nm (green) in HepG2 cells (AID 720675).
Experiment [7] can be described thus: qHTS assay to test for compound auto fluorescence at 460 nm (blue) in HEK293 cells (AID 720678). In short, it runs like this: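 HEK293, 2,000 cells/well, 10% dialyzed FBS; attach 4-5 hr 37C; pin compound or DMSO; o/n 37C/5% CO2; fluorescence 405/460 nm; triamterene-equivalent units.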
The nature of experiment [8]: qHTS assay to test for compound auto fluorescence at 590 nm (red) in HEK293 cells (AID 720679). The gist of the method: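 Intensity at 540nm excitation and 590nm emission is reported as Rose Bengal sodium-equivalent autofluorescence. Measurements followed overnight exposure (37C, 5% CO2) of HEK293 cells, 2,000 per well, to 23 nL compound.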
Experiment [9] is described as follows: qHTS assay to test for compound auto fluorescence at 535 nm (green) in HEK293 cells (AID 720680).
Experiment [10] is described as follows: qHTS assay to test for compound auto fluorescence at 460 nm (blue) in HEK293 cell free culture (AID 720681). The gist of the method: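 Test compounds were pinned into cell-free culture medium (DMEM with 10% FBS) and fluorescence was read directly at Ex/Em 405/460 nm. Signals were expressed as fluorescence equivalents of triamterene, with DMSO vehicle as control.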

A short description of experiment [11]: qHTS assay to test for compound auto fluorescence at 535 nm (green) in HEK293 cell free culture (AID 720682). The gist of the method:
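Each library compound, or DMSO control, is added by pintool to medium alone, comprising DMEM and 10% FBS. Emission at 535 nm following 485 nm excitation is quantified against fluorescein.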

Experiment [12] can be described thus: qHTS assay to test for compound auto fluorescence at 590 nm (red) in HEK293 cell free culture (AID 720683). The gist of the method: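 Tox21 10K library compounds were pinned into cell-free DMEM with 10% FBS and fluorescence was read at excitation 540 nm. Activity is expressed as Rose Bengal sodium equivalency.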
A short description of experiment [13]: qHTS assay to test for compound auto fluorescence at 590 nm (red) in HepG2 cell free culture (AID 720684). In short, it runs like this: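 Measured in medium alone (MEM containing 10% FBS) following pintool addition of compound; emission at 590 nm with 540 nm excitation, referenced to Rose Bengal sodium.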
Experiment [14] is described as follows: qHTS assay to test for compound auto fluorescence at 460 nm (blue) in HepG2 cell free culture (AID 720685). The gist of the method:
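Compound (23 nL) or DMSO pinned into cell-free MEM with 10% FBS; blue fluorescence read at 405/460 nm excitation/emission, expressed as auto-fluorescence equivalency to triamterene.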

Experiment [15] is described as follows: qHTS assay to test for compound auto fluorescence at 535 nm (green) in HepG2 cell free culture (AID 720686).
Experiment [16] in a line: qHTS assay to test for compound auto fluorescence at 460 nm (blue) in HepG2 cells (AID 720687). The gist of the method: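 Cells (2,000/well in MEM with 10% FBS) attached overnight at 37 C, then were exposed to compound or DMSO for 1 hr at 37 C, 5% CO2. Fluorescence read at Ex/Em 405/460 nm, expressed as triamterene-equivalent signal.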
Experiment [17] in a line: qHTS assay for small molecule disruptors of the mitochondrial membrane potential - cell viability (AID 720634; calls by dose curve;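 also: human HepG2 liver cancer cells; series mostly up to about 83 µM; nearly all actives have a fitted effect of over 20% in size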). In short, it runs like this:
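Measuring cytotoxicity alongside mitochondrial potential, the screen quantified ATP by luminescence in HepG2 cells after 1 hr compound incubation and a 30 min room-temperature CellTiter-Glo step.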

Experiment [18] addresses Glucocorticoid receptor (Homo sapiens) (UniProt P04150). In words: qHTS assay to identify small molecule antagonists of the glucocorticoid receptor (GR) signaling pathway (AID 720692; active = well fitted inhibition curve with a large enough effect in the signal ratio in the repeat runs, not every such curve was filed as active; the % refers to the signal ratio; also: potency is read from the fitted curve at half-maximal effect). The gist of the method: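 Dexamethasone (5 nM final) stimulated a stably integrated GRE-beta-lactamase reporter in HeLa cells during 18 h co-incubation with compounds; signal was quantified as fluorescence intensity of B/G FRET substrate after 2 h.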

The nature of experiment [19]: qHTS assay for small molecule agonists of the p53 signaling pathway (AID 651631; calls by dose curve; also: nearly all actives have a fitted effect of over 15% in size; also: potency is read from the fitted curve at half-maximal effect). The gist of the method:
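Beta-lactamase reporter activity under p53 response elements was quantified in HCT-116 cells by FRET fluorescence, following 16 h incubation with test compounds at 37 °C and 2 h substrate development at room temperature.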

The target of experiment [20] is Glucocorticoid receptor (Homo sapiens) (UniProt P04150). In words: qHTS assay to identify small molecule agonists of the glucocorticoid receptor (GR) signaling pathway (AID 720691; active = well fitted activation curve with a large enough effect in the signal ratio in the repeat runs, not every such curve was filed as active; the % refers to the signal ratio). The gist of the method: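 Reporter read-out: fluorescence intensity following 2 h room-temperature LiveBLAzer B/G FRET substrate loading. Prior step: GR-bla HeLa cells held 4 h, then treated 18 h at 37 C.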
Sequence of Glucocorticoid receptor (Homo sapiens) (P04150 whole entry, looked up): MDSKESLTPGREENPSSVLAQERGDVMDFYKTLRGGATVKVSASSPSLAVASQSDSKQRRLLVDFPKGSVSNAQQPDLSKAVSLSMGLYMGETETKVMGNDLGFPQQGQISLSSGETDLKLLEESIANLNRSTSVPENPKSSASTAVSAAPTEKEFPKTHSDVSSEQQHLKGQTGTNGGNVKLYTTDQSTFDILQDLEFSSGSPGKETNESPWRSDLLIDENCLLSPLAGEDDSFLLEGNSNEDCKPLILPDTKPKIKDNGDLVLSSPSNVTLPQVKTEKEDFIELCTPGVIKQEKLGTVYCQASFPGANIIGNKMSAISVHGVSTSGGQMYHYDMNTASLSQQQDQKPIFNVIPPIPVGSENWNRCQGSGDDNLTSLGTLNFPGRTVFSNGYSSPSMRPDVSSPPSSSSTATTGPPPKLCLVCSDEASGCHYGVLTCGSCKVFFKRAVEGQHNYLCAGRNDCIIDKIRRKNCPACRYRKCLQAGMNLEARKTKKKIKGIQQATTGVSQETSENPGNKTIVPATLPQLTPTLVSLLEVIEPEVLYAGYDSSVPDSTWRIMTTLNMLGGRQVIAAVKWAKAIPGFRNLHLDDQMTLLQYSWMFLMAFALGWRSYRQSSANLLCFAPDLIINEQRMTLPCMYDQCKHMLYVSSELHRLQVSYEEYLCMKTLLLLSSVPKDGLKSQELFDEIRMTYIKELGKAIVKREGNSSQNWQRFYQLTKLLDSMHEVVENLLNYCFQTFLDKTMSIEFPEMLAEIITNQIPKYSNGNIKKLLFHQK

As for `COc1cc(O)c(C(=O)c2ccccc2)cc1S(=O)(=O)O`, the Potency entry in experiment [1], in experiment [2], in experiment [3] and in experiment [4] was “inactive” in each case. The compound was called inactive in [5], in [6], in experiment [7], in experiment [8], in [9] and in [10]. In addition, the call in experiment [11], in [12], in [13], in experiment [14], in experiment [15] and in [16] was inactive.

For the compound `c1ccc2[nH]c(-c3cscn3)nc2c1`, the Potency entry in experiment [2], in [3], in experiment [17] and in [18] was “inactive” in each case. Also, the compound was classed as inactive in [5], in experiment [6], in experiment [7], in experiment [8], in experiment [9] and in experiment [10]. The outcome in [11], in experiment [12], in experiment [13], in experiment [14], in experiment [15] and in experiment [16] was inactive.

For `CCc1cc(C(N)=S)ccn1`, the Potency entry in [19], in experiment [2], in [3], in [4] and in [18] was “inactive” in each case. For the same compound, the compound was called inactive in experiment [5], in experiment [6], in experiment [7], in experiment [8], in experiment [9] and in [10]. Besides, the call in [11], in experiment [12], in [13], in experiment [14], in [15] and in experiment [16] was inactive.

On to `CC(C)(C)CC(C)(C)c1ccc(O)c(-n2nc3ccccc3n2)c1`, for which the Potency is 49.2 µM (active) and 48.6 µM (active) in experiment [2]; 10.6 µM (active) and 24.7 µM (active) and 30.6 µM (active) in [4]. For the same compound, the Potency entry in experiment [3], in experiment [17], in [20] and in experiment [18] was “inactive” throughout. For the same compound, the compound was called inactive in [5], in experiment [6], in experiment [7], in experiment [8], in [9] and in [10]. Further, the call in experiment [11], in experiment [12], in experiment [13], in [14], in [15] and in experiment [16] was inactive.

As to `CCCCCCCCCCCCCCCCCC(=O)OCC(O)CO` (stereo unspecified), the Potency entry in experiment [2], in experiment [3], in [17], in experiment [4] and in experiment [18] was “inactive” throughout. Moreover, the compound was called inactive in experiment [5], in experiment [6], in experiment [7], in experiment [8], in experiment [9] and in experiment [10]. For the same compound, the compound was called inactive in experiment [11], in [12], in experiment [13], in experiment [14], in experiment [15] and in experiment [16].

With `NC(=O)N1c2ccccc2C=Cc2ccccc21`, the Potency entry in experiment [2], in experiment [3] and in experiment [4] was “inactive” throughout. Moreover, the compound was classed as inactive in [5], in experiment [6], in experiment [7], in experiment [8], in experiment [9] and in experiment [10]. The compound was classed as inactive in experiment [11], in experiment [12], in experiment [13], in experiment [14], in [15] and in experiment [16].

For the compound `C#C[C@]1(O)CC[C@H]2[C@@H]3CCc4cc(O)ccc4[C@H]3CC[C@@]21C`, the Potency in experiment [19] is 8.41 µM (active) and 7.64 µM (active) and 6.11 µM (active); in experiment [3], 15.2 µM (active); in experiment [4] it was 13.3 µM (active) and 13.6 µM (active) and 17.2 µM (active); in experiment [18], 1.54 µM (active). In [2], the Potency result is “inactive”. Besides, the outcome in experiment [5], in experiment [6], in experiment [7], in [8], in experiment [9] and in experiment [10] was inactive. Also, the compound was classed as inactive in experiment [11], in experiment [12], in experiment [13], in experiment [14], in experiment [15] and in experiment [16].
